Several values for one entry are separate records, joined by “and”; a condition that tells them apart may be missing. Identical values can stand only once. Results filed as inconclusive are left out. Activity calls are given as the source filed them. Unless noted, the call rests on the fitted dose curve; in most records, active means well fitted curve in the direction sought with a large enough effect; inconclusive means small, poorly fitted or top-dose-only effect, or another doubt; inactive means no such curve, though single readings can be large; an effect the other way counts as inactive or inconclusive.
Assays:
[1] = Cell Viability - BJ (AID 421; calls by dose curve;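 further: potency means the concentration at half of the fitted maximal effect; cells exposed to compound for 40 hours at 37 °C before readout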); details: BJ fibroblast viability, qHTS
Outline: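 Luminescent ATP signal (CellTiter-Glo, 20 min at room temperature) served as the read-out of viable BJ cells after 40 hours of compound treatment. Responses were scaled between DMSO and 100 uM tamoxifen, and AC50 values were obtained by Hill modeling.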

[2] = Cell Viability - HepG2 (AID 433; calls by dose curve;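 further: potency means the concentration at half of the fitted maximal effect; potency for ATP loss meaning cytotoxicity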); details: qHTS
Outline: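 In this qHTS format, a 40 h, 37 °C compound incubation of HepG2 cells in complete medium precedes a 20 min CellTiter-Glo step at room temperature. Tamoxifen and doxorubicin serve as positive controls; Hill-equation fits yield AC50.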

[3] = Cell Viability - N2a (AID 540); details: N2a mouse neuroblastoma cell viability; activity change, negative = cytotoxicity: at 92.2 µM (top of the series);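 further: plate controls were DMSO alone for no effect and tamoxifen control for full effect; nearly all actives have a fitted effect of over 45% in size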
Outline: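 In this qHTS cytotoxicity screen, ATP-dependent luciferase luminescence reports viable N2a cells after a 40 hr compound exposure in complete culture medium. Potencies are AC50 values from standard Hill equation fits.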

[4] = Cell Viability - H-4-II-E (AID 543); details: H-4-II-E rat hepatoma viability; series mostly up to 92.2 µM; further: nearly all actives have a fitted effect of over 35% in size; further: potency means the concentration at half of the fitted maximal effect
Outline: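 AC50 from Hill-modelled qHTS concentration-response curves. H-4-II-E rat hepatoma cells in complete medium, 40 hr exposure at 37 °C, viability by CellTiter-Glo ATP luminescence.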

[5] = MultiTox-Fluor Cytotoxicity Assay - LYMP1-002 - Live Cells (AID 955); details: LYMP1-002 lymphoblastoid live-cell protease fluorescence viability; series mostly up to 46.1 µM;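 further: cells exposed to compound for 16 hours; on the % scale 0 is the no-effect control and ±100 the full control effect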
Outline: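 In this qHTS viability format, lymphoblastoid cells (LYMP1-002, human) received compound for 16 hr at 37 C. Fluorogenic GF-AFC cleavage by viable cells was detected at 405/510 nm after 1 h at room temperature.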

[6] = MultiTox-Fluor Cytotoxicity Assay - LYMP1-002 - Dead Cells (AID 960); details: LYMP1-002 lymphoblastoid cells, dead-cell protease fluorescence; series mostly up to 46.1 µM; further: nearly all actives have a fitted effect of over 60% in size; further: potency means the concentration at half of the fitted maximal effect
Outline: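 Concentration-dependent increases in membrane-leaked protease activity are quantified in LYMP1-002 cells after 16 hr treatment; values are normalized against DMSO and tetraoctylammonium bromide (15 uM) controls and AC50 derived by Hill modeling.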

[7] = Cell Viability - LYMP1-003 - Assay at 40 hr (AID 964); details: LYMP1-003 lymphoblastoid viability; series mostly up to 92.2 µM; further: nearly all actives have a fitted effect of over 60% in size; further: potency means the concentration at half of the fitted maximal effect
Outline: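 Acute toxicity is scored as a concentration-dependent loss of intracellular ATP in LYMP1-003 cells (2500/well, complete medium) after 40 hr at 37 C, measured by CellTiter-Glo luminescence; AC50 values derive from standard Hill modelling.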

[8] = Cell Viability - LYMP2-004 (AID 966); details: LYMP2-004 lymphoblastoid cell viability, qHTS; series mostly up to 92.2 µM;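 further: cells exposed to compound for 24 h; nearly all actives have a fitted effect of over 65% in size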; further: potency means the concentration at half of the fitted maximal effect;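 on activity change, negative = cytotoxicity: plate controls were DMSO only for no effect and tetraoctylammonium bromide control for full effect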
Outline: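 Viable-cell number estimated from ATP luminescence (CellTiter-Glo) in 2500 human lymphoblastoid cells/well after 24 hr at 37 C with compound. AC50 fitted to the standard Hill equation.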

[9] = Cell Viability - LYMP2-013 (AID 970); details: LYMP2-013 lymphoblastoid cells viability; series mostly up to 92.2 µM;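 further: cells exposed to compound for 24 h at 37 °C; nearly all actives have a fitted effect of over 55% in size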; further: potency means the concentration at half of the fitted maximal effect
Outline: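 In complete culture medium, human lymphoblastoid cells were dosed for 24 hr at 37 C, with tetraoctylammonium bromide (6.4pM to 92 uM) as positive control. Viability reflects luciferase-based ATP signal; AC50 derived from concentration-response curves.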

[10] = Cell Viability - LYMP2-002 (AID 977); details: LYMP2-002 lymphoblastoid cell viability, qHTS; series mostly up to 92.2 µM;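 further: compound exposure lasted 24 h at 37 °C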; further: potency means the concentration at half of the fitted maximal effect
Outline: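 In this qHTS viability screen, 2500 human lymphoblastoid cells per well receive compound for 24 hr at 37 C, and luciferase-based ATP luminescence gives the viability signal. Tetraoctylammonium bromide serves as positive control.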

[11] = Cell Viability - LYMP2-016 (AID 984); details: LYMP2-016 lymphoblastoid cell viability, qHTS; series mostly up to 92.2 µM;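 further: cells exposed to compound for 24 hours at 37 °C; nearly all actives have a fitted effect of over 55% in size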; further: potency means the concentration at half of the fitted maximal effect; on activity change, negative = cytotoxicity: on the % scale 0 is the no-effect control and ±100 the full control effect
Outline: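 Concentration-dependent ATP depletion measured in LYMP2-016 lymphoblastoid cells, 24 h, 37 C; luciferase-based luminescent detection; Hill-equation AC50.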

[12] = Cell Viability - LYMP2-018 (AID 985); details: LYMP2-018 lymphoblastoid cells, viability (qHTS); series mostly up to 92.2 µM; further: nearly all actives have a fitted effect of over 50% in size; further: potency means the concentration at half of the fitted maximal effect;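 on activity change, negative = cytotoxicity: plate controls were DMSO only for no effect and tetraoctylammonium bromide at 92 µM for full effect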
Outline: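 In this qHTS viability assay, cells are treated for 24 hr and cellular ATP is quantified by luciferase-based luminescence, with tetraoctylammonium bromide as positive control.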

[13] = Cell Viability - LYMP2-020 (AID 986); details: series mostly up to 92.2 µM;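 further: cells exposed to compound for 24 h at 37 °C; nearly all actives have a fitted effect of over 55% in size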; further: potency means the concentration at half of the fitted maximal effect
Outline: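 Cells at 2500 per well receive a 24 hr compound exposure at 37 C. Viability is measured as ATP-dependent luciferase luminescence, with AC50 modeled from qHTS concentration-response curves.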

[14] = Cell Viability - LYMP2-022 (AID 987); details: LYMP2-022 lymphoblastoid cell viability; series mostly up to 92.2 µM; further: nearly all actives have a fitted effect of over 55% in size; further: potency means the concentration at half of the fitted maximal effect
Outline: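 In this qHTS cytotoxicity screen, compound titrations were incubated 24 hr at 37 C with human lymphoblastoid cells in complete medium. Luciferase-based ATP luminescence provided the viability signal.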

[15] = qHTS assay for small molecule antagonists of retinoid X receptor alpha signaling (AID 588546; active means well fitted inhibition curve with a large enough effect in the signal ratio, with a control signal flat, not every such curve was filed as active; the % refers to the signal ratio; further: potency means the concentration at half of the fitted maximal effect); details: HEK293T RXRa-UAS-bla, beta-lactamase ratio, antagonist mode; measured here: W530 green channel, cytotoxicity proxy
Outline: (§1)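 Beta-lactamase reporter inhibition, read as CCF4 fluorescence ratio (ex 405, em 460/530 nm) after 2 h at RT. HEK293T UAS-bla cells, 2500/well, were stimulated with 9-cis-RA at 500 or 100 nM final alongside test compound for 18 h at 37 C.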

[16] = target: Retinoic acid receptor RXR-alpha (Homo sapiens) (UniProt P19793); test: as above; details: HEK293T RXRa-UAS-bla, beta-lactamase ratio, antagonist mode
Sequence of Retinoic acid receptor RXR-alpha (Homo sapiens) (P19793 whole entry, looked up): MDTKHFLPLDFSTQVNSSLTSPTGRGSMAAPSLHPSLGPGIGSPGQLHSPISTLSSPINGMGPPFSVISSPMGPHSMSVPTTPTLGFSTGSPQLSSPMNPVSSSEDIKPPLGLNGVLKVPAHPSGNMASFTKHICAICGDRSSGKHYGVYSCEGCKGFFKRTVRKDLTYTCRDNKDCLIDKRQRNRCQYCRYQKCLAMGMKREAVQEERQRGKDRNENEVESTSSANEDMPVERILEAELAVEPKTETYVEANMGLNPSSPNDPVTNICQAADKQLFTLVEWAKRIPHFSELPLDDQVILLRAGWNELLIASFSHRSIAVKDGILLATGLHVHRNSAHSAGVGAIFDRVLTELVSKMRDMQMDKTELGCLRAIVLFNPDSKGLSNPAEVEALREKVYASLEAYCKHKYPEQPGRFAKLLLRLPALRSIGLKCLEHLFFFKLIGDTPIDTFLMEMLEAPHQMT
Outline: as §1

[17] = target: Thyroid hormone receptor beta (Homo sapiens) (UniProt P10828); test: qHTS assay for small molecule antagonists of thyroid hormone receptor beta signaling (AID 588547; active means well fitted inhibition curve with a large enough effect in the signal ratio, with a control signal flat, not every such curve was filed as active; the % refers to the signal ratio;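 further: cells stimulated with 0.4 nM T3 agonist during compound exposure; on the % scale 0 is the no-effect control and ±100 the full control effect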); details: TR-UAS-bla HEK293, beta-lactamase ratio, antagonist mode, 18 h
Sequence of Thyroid hormone receptor beta (Homo sapiens) (P10828 whole entry, looked up): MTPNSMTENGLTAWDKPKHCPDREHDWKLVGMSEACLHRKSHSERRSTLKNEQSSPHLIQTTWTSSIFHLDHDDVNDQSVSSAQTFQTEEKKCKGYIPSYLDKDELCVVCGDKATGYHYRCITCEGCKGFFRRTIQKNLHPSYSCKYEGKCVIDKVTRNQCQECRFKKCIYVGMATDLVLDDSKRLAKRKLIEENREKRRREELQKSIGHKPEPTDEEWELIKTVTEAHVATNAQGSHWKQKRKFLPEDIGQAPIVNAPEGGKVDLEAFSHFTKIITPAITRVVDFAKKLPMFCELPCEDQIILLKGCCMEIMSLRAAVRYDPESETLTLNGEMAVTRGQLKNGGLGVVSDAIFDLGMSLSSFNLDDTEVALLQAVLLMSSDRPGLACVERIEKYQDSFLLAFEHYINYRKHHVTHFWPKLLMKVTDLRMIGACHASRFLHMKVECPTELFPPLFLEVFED
Outline: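 TR-UAS-bla GripTite HEK293 cells in 2% charcoal/dextran FBS medium were preincubated 4 h at 37 C, given compound (0.59 nM to 92 uM) plus 0.4 nM T3 (final) for 18 h, then CCF4 for 2 h at RT; Hill fit gave IC50.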

[18] = qHTS assay for environmental chemicals that activate the Aryl hydrocarbon Receptor (AhR) signaling pathway (AID 651777); details: 1A2-DRE human hepatoma cells, luciferase, 24 h; activation: stronger effect = higher value; further: % of control where 0% means no effect; nearly all actives have a fitted effect of over 15% in size
Outline: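 1A2-DRE human hepatoma reporter line; 1,200 cells/well; cmpd or DMSO 24 h, 37 C/5% CO2; One-Glo 30 min RT; luciferase lum.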

[19] = target: Nuclear receptor subfamily 1 group I member 2 (Rattus norvegicus) (UniProt Q9R1A7); test: qHTS assay for small molecule activators of the rat pregnane X receptor (rPXR) signaling pathway (AID 651751; call rule not given here; further: 0% is about no effect); details: rPXR reporter cells, luciferase (One-Glo), 24 h
Sequence of Nuclear receptor subfamily 1 group I member 2 (Rattus norvegicus) (Q9R1A7 whole entry, looked up): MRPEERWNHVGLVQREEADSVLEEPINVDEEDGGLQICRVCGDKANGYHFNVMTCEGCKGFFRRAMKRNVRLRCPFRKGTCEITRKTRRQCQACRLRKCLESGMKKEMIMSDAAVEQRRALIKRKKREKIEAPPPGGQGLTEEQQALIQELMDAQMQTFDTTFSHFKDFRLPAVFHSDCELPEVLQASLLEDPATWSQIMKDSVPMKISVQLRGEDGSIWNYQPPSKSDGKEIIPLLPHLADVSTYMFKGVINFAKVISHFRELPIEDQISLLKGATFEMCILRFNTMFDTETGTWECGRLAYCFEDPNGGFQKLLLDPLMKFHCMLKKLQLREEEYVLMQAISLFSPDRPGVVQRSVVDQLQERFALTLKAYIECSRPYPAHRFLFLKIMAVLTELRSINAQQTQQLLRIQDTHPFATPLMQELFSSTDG

[20] = target: Mitogen-activated protein kinase 10 (Mus musculus) (UniProt Q61831); test: JNK3 AlphaScreen Assay (AID 530; active means well fitted curve in either direction with a large enough effect, not every such curve was filed as active;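 further: kinase came from lysate of stimulated human HepG2 cells; signal reports phosphorylation of biotinylated GST-cJun 1-79 at Ser73 with 10 µM ATP; on the % scale 0 is the no-effect control and ±100 the full control effect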); details: JNK3 lysate, c-Jun phosphorylation; series mostly up to 11.4 µM
Outline: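 Biotinylated GST-cJun(1-79) served as substrate for JNK3 in HepG2 lysates stimulated with IL-1beta and TNF-alpha. ATP was 10 uM final, pH 7.6. Ser73 phosphorylation was quantified by AlphaScreen (680 nm excitation).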

c1ccc(CSCc2ccccc2)cc1
inactive: Potency [1] > 92 µM | Potency [2] > 92 µM | activity change, negative = cytotoxicity [3] -17.4% | Potency [4] | outcome [5] | Potency [6] | Potency [7] | Potency [8] | Potency [9] | Potency [10] | Potency [11] | Potency [12] | Potency [13] | Potency [14] | max response [16] 1.24% | activity change % (negative = inhibition) [17] -5.66% | activation [18] -0.759% | max response [19] -1.32%
-3.11%: max response [15]

Cc1c2ccccc2c(C)c2c1ccc1ccccc12
active: Potency [1] 13.8 µM | Potency [6] 25.1 µM | Potency [16] 8.91 µM
-10.9%: max response [15]
inactive: activity change, negative = cytotoxicity [3] -25% | Potency [4] | outcome [5] | Potency [8] | Potency [9] | Potency [10] | Potency [11] | Potency [12] | Potency [13] | Potency [14]

Brc1cc(Br)c(Oc2cc(Br)c(Br)cc2Br)cc1Br
inactive: Potency [1] > 92 µM | Potency [2] > 92 µM | Potency [4] | outcome [5] | Potency [6] | Potency [7] | Potency [8] | Potency [9] | Potency [10] | Potency [11] | Potency [12] | Potency [13] | Potency [14] | activity change % (negative = inhibition) [17] 17.2% | activation [18] -1.17% | max response [19] -2.15%

Cc1c(N)cccc1Cl
inactive: Potency [1] > 92 µM | Potency [2] > 92 µM | activity change, negative = cytotoxicity [3] -8.37% | Potency [4] | outcome [5] | Potency [6] | Potency [7] | Potency [8] | Potency [9] | Potency [10] | Potency [11] | Potency [12] | Potency [13] | Potency [14] | max response [16] 1.61% | activity change % (negative = inhibition) [17] 0.909% | activation [18] -0.26% | max response [19] 7.66%
0.883%: max response [15]

C=CC(=O)OCCCCCCOC(=O)C=C
inactive: Potency [2] > 92 µM | Potency [20] | max response [16] -43.4% and 3.26% | activity change % (negative = inhibition) [17] -7.08% | activation [18] -0.448% and 0.963% | max response [19] -2.77% and -1.84%
active: activity change, negative = cytotoxicity [3] -110% | Potency [4] 39.8 µM | Potency [6] 31.6 µM | Potency [7] 39.8 µM | Potency [8] 39.8 µM | Potency [9] 39.8 µM | Potency [10] 50.1 µM | Potency [11] 39.8 µM | Potency [12] 39.8 µM | Potency [13] 39.8 µM | Potency [14] 39.8 µM
3.39% and -7.34%: max response [15]

OCC(CBr)(CBr)CBr
-12.3%: max response [15]
inactive: Potency [1] > 92 µM | Potency [2] > 92 µM | Potency [20] | Potency [4] | outcome [5] | Potency [7] | Potency [8] | Potency [9] | Potency [10] | Potency [11] | Potency [12] | Potency [13] | Potency [14] | max response [16] 0.481% | activity change % (negative = inhibition) [17] -0.909% | activation [18] 7.86% | max response [19] 6.71%

From PubChem BioAssay (NCATS)
